TDP-43 yeast inh – qHTS of TDP-43 Inhibitors | TDP-43 expressing yeast growth rescue, BacTiter-Glo, 24 h | Potency, µM (highest dose often 46.1 µM), for the others: at the highest dose growth rescue (activation), actives largely listed as activators | 410,000 tested, 1.8% active; note: % of control where 0% means no effect; nearly all actives have a fitted effect of over 50% in size
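Galactose-induced TDP-43 yeast, OD600=0.02, compound pinned; 24 hr, 30 deg C; BacTiter-Glo luminescence for growth. Inhibitors of TDP-43 toxicity read as activators.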
Abeta rescue – qHTS for compounds that reverse cellular toxicity of Amyloid beta (A-beta) peptide in yeast: Primary Screen. Potency, µM (titrated, usually from 46.1 µM), most hits filed as activators. 410,000 tested, 0.063% active. yeast expressing A-beta42, growth rescue, OD600, 48 h; response scale: 0% DMSO, 100% iron-clioquinol control; note: nearly all actives have a fitted effect of over 55% in size
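Yeast A-beta toxicity model in growth medium with pinned compounds, 48 h at 30 C; growth read as absorbance at 600 nm. Normalized to FeCl3/clioquinol equimolar mix (positive) and DMSO (negative).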
FUS yeast rescue – qHTS for Suppressors of FUS Proteinopathy: Primary screen using FUS-linked yeast assay; Potency, µM (titrated, usually from 76.6 µM), most hits filed as activators; AID 1347120, 2019; S. cerevisiae FUS-expressing, growth rescue, OD600, 24 h; 390,000 tested, 0.24% active;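 note: plate controls were DMSO vehicle for no effect and reference control for full effect; nearly all actives have a fitted effect of over 55% in size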
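Quantitative HTS measuring growth restoration of FUS-toxic yeast. Galactose-induced cells (OD 0.005) were exposed 24hr at 30C to compounds at several concentrations, then absorbance at 600 nm was recorded.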
aSyn rescue – qHTS of alpha-syn Inhibitors | Potency, µM (series often up to 46.1 µM), without a hit: top-dose growth rescue (activation), actives largely listed as activators | AID 652106, 2013 | 370,000 tested, 0.14% active | Yeast expressing alpha-synuclein, growth rescue, BacTiter-Glo, 24 h; note: % of control where 0% means no effect; nearly all actives have a fitted effect of over 65% in size
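Screening used galactose-induced yeast with toxic alpha-synuclein levels, exposed to compound for 24 hr at 30 deg C. Cell growth, read with BacTiter-Glo luminescence, gave the measured signal.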
Mito fusion yeast – qHTS Assay for Small Molecule Inhibitors of Mitochondrial Division or Activators of Mitochondrial Fusion. S. cerevisiae fusion-defective mutant growth rescue, CellTiterGlo 48 h. Potency, µM (series often up to 46.1 µM), inactives show top-dose growth rescue (activation), most hits filed as activators. 320,000 tested, 0.23% active. AID 485298, 2010; note: % of control where 0% means no effect; nearly all actives have a fitted effect of over 45% in size
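Luminescent cell viability in 1536-well qHTS format served as the measure of rescued growth in ts fusion-mutant S. cerevisiae cultured on non-fermentable YPEG for 48 hours at 37C.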
* hit, by the source's call; ! = not active in a repeat. Hits are enriched below; roughly 2.2% of the tested compounds scored in any of these assays. Calls come from the whole dose curve; as a rule, active = well fitted curve in the direction sought with a large enough effect; inconclusive = small, poorly fitted or top-dose-only effect, or another doubt; inactive = no such curve, though single readings can be large; an effect the other way counts as inactive or inconclusive. Potency is the fitted concentration of half-maximal effect.

Results for Cc1ccc(-c2cc(C(=O)NCCc3ccccc3)c3c(-c4ccc(C)cc4)[nH]nc3n2)cc1 ?
TDP-43 yeast inh: 16%; Abeta rescue: inactive; FUS yeast rescue: inactive

Results for O=C(OC12CCCN(C1)/C(=C/c1cccc(Cl)c1)C2)c1ccc(Cl)cc1 (stereo not drawn) ?
FUS yeast rescue: inactive

Results for COc1ccc(-c2nc(CSCC(=O)N3CCc4ccccc4C3)c(C)o2)cc1OC ?
TDP-43 yeast inh: inconclusive; Abeta rescue: inactive; FUS yeast rescue: inactive; aSyn rescue: 3%; Mito fusion yeast: -5%

Results for Cc1ccc(S(=O)(=O)NCCNc2ccc([N+](=O)[O-])cc2)cc1 ?
TDP-43 yeast inh: 26%; Abeta rescue: inactive; FUS yeast rescue: inactive; aSyn rescue: 12%; Mito fusion yeast: 1%

Results for Cc1cc(C)cc(-n2c(C)nc3cc(C(=O)O)ccc32)c1 ?
TDP-43 yeast inh: 13µM*!; Abeta rescue: inactive; FUS yeast rescue: inactive; aSyn rescue: -1%; Mito fusion yeast: -5%

How did COc1ccc(Br)cc1CNCc1c(C(=O)O)c(C)n(Cc2ccccc2C)c1C do in these assays?
TDP-43 yeast inh: -4%; Abeta rescue: inactive; FUS yeast rescue: inactive

Results for O=S(=O)(Nc1ccc2c(c1)OCO2)c1cccc(Br)c1 ?
TDP-43 yeast inh: 13µM*; Abeta rescue: inactive; aSyn rescue: 10%; Mito fusion yeast: 12%

Results for COc1ccccc1CNc1cc(-c2ccccc2)ccc1OC ?
TDP-43 yeast inh: 13µM*; Abeta rescue: inactive; aSyn rescue: -12%; Mito fusion yeast: 19%

What do the screens show for `CC(=O)Oc1ccc2nc(/C=C/c3ccc(C=O)cc3)oc(=O)c2c1`?
TDP-43 yeast inh: -7%; Abeta rescue: inactive; FUS yeast rescue: inactive; aSyn rescue: -11%; Mito fusion yeast: 2%

How did CC(C)CC(N)c1csc(NC(=O)NCCc2ccccc2)n1 (stereo not drawn) do in these assays?
TDP-43 yeast inh: 12%; Abeta rescue: inactive; FUS yeast rescue: inactive; aSyn rescue: 2%

How did Cc1nnc2c3ccccc3nc(Nc3cccc(O)c3)n12 do in these assays?
TDP-43 yeast inh: 35µM*; Abeta rescue: inactive; FUS yeast rescue: inactive

Results for CCCCCCN1C=CC=C/C1=C/C=C(C#N)C#N ?
TDP-43 yeast inh: 23%; Abeta rescue: inactive; FUS yeast rescue: inactive; aSyn rescue: 9%; Mito fusion yeast: 13µM*

How did O=C(Nc1ccc2c(c1)OCO2)c1cc(C2CCCCN2C(=O)c2ccc3ccccc3c2)on1 (stereo not drawn) do in these assays?
TDP-43 yeast inh: 20%; Abeta rescue: inactive; FUS yeast rescue: 35µM*; aSyn rescue: 4%

How did O=C(C[n+]1ccccc1)c1ccc(O)c(O)c1 do in these assays?
aSyn rescue: -2%

How did CC(=O)Oc1ccc2c(c1)CCC1C2CCC2(C)C(OC(C)=O)CCC12 (stereo not drawn) do in these assays?
TDP-43 yeast inh: 32µM*; Abeta rescue: inactive; FUS yeast rescue: inconclusive; aSyn rescue: -16%

How did CCCCN(C)C(=O)c1cc2cc3ccc(OC)cc3nc2o1 do in these assays?
TDP-43 yeast inh: 16µM*; Abeta rescue: inactive; FUS yeast rescue: inactive; aSyn rescue: 2%; Mito fusion yeast: -9%

What do the screens show for `O=[N+]([O-])c1ccc2c(c1)C=C/C2=C/c1ccccc1`?
aSyn rescue: -9%

Results for CCc1ccc(-n2c(C)nc3cc(C(=O)NCCc4ccccc4)ccc32)cc1 ?
TDP-43 yeast inh: 16%; Abeta rescue: inactive; FUS yeast rescue: inconclusive

How did Cc1cc(C)n2nc(-c3cnn(C)c3C(F)(F)F)cc2n1 do in these assays?
TDP-43 yeast inh: 13µM*; Abeta rescue: inactive; FUS yeast rescue: inactive; aSyn rescue: 3%; Mito fusion yeast: 1%

What do the screens show for `CCOC(=O)c1sc2ccccc2c1S(=O)(=O)Nc1ccc(N(C)C)cc1`?
TDP-43 yeast inh: 18%; Abeta rescue: inactive; FUS yeast rescue: inconclusive

Results for NC(=O)C1CCN(C2=C(Cl)C(=O)c3ccccc3C2=O)CC1 ?
TDP-43 yeast inh: 13µM*; Abeta rescue: inactive; FUS yeast rescue: inactive; aSyn rescue: -4%; Mito fusion yeast: -7%

How did O=C(NCc1ccc2c(c1)OCO2)c1cnc2ccccn2c1=O do in these assays?
TDP-43 yeast inh: -10%; Abeta rescue: inactive; FUS yeast rescue: inactive; aSyn rescue: -9%; Mito fusion yeast: -11%

Results for Cc1ccc(C(=O)NNC(=S)NC(=O)c2ccccc2)cc1 ?
TDP-43 yeast inh: inconclusive; Abeta rescue: inactive; FUS yeast rescue: inactive; aSyn rescue: -32%

How did Cc1cc(C)c2sc(NC(=O)C3=COCCO3)nc2c1 do in these assays?
TDP-43 yeast inh: 18µM*; Abeta rescue: inactive; FUS yeast rescue: inconclusive; aSyn rescue: -2%; Mito fusion yeast: 4%

What do the screens show for `CCOC(=O)c1ccc(-n2c(CCC(=O)O)ccc2-c2cccs2)cc1`?
TDP-43 yeast inh: 26%; Abeta rescue: inactive; FUS yeast rescue: inactive; aSyn rescue: 20µM*; Mito fusion yeast: -6%

How did O=C(CCCl)NC1CCCCN(Cc2ccc(OC(F)(F)F)cc2)C1=O (stereo not drawn) do in these assays?
FUS yeast rescue: inactive

Results for O=C(/C=C/c1ccc(Cl)cc1)Nc1ccccc1N1CCOCC1 ?
TDP-43 yeast inh: 14%; Abeta rescue: inactive; FUS yeast rescue: inactive; aSyn rescue: 0%; Mito fusion yeast: 6%

What do the screens show for `O=C(Cc1ccccc1)O/N=C1\CCCc2ccccc21`?
TDP-43 yeast inh: 5%; Abeta rescue: inactive; FUS yeast rescue: inactive; aSyn rescue: 1%; Mito fusion yeast: 2%

How did COc1cccc(C(=O)N2CCN(c3nc4cc(C)cc(C)c4cc3C#N)CC2)c1 do in these assays?
TDP-43 yeast inh: 35µM*; Abeta rescue: inactive; FUS yeast rescue: inactive; aSyn rescue: 4%

How did Oc1ccccc1/C=N/NC(=S)NC1CC2C=CC1C2 (stereo not drawn) do in these assays?
TDP-43 yeast inh: 16%; Abeta rescue: 11µM*; FUS yeast rescue: inactive; aSyn rescue: 24%; Mito fusion yeast: -3%

What do the screens show for `Cc1ccc(C)c(Oc2nnnn2-c2ccccc2)c1`?
TDP-43 yeast inh: 11µM*; Abeta rescue: inactive; FUS yeast rescue: inactive; aSyn rescue: -2%; Mito fusion yeast: 4%

What do the screens show for `COc1ccc(C2=CC(=O)OC3(CCCC3)O2)cc1`?
TDP-43 yeast inh: 16µM*; Abeta rescue: inactive; FUS yeast rescue: inactive; aSyn rescue: 0%; Mito fusion yeast: 1%
